Hits are enriched below; roughly 3.9% of the tested compounds scored in any of these assays.
HGIII-sPLA2 inh: Inhibits HGIII-sPLA2 liposome hydrolysis, primary screen; QFRET BODIPY PC-A2 liposome hydrolysis, fluorescence; 0.56% of 370,000 active; AID 743126; Q9NZ20; inhibition, % at 12.2 µM;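 active = inhibition above mean plus 3 SD of compounds lying within the high and low control bounds, cut at about 19% in these data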;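 also: 0% = median of test compound wells and 100% = no enzyme DMSO wells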
AHR activator: activates the human aryl hydrocarbon receptor. P35869. AHR-responsive luciferase reporter cells, luminescence. activation, % at 5 µM. 2.5% of 320,000 active. AID 2796; in the data active = activation above about 47%;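 also: 0% = vehicle wells and 100% = reference agonist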
Target sequence (P35869 whole entry, looked up): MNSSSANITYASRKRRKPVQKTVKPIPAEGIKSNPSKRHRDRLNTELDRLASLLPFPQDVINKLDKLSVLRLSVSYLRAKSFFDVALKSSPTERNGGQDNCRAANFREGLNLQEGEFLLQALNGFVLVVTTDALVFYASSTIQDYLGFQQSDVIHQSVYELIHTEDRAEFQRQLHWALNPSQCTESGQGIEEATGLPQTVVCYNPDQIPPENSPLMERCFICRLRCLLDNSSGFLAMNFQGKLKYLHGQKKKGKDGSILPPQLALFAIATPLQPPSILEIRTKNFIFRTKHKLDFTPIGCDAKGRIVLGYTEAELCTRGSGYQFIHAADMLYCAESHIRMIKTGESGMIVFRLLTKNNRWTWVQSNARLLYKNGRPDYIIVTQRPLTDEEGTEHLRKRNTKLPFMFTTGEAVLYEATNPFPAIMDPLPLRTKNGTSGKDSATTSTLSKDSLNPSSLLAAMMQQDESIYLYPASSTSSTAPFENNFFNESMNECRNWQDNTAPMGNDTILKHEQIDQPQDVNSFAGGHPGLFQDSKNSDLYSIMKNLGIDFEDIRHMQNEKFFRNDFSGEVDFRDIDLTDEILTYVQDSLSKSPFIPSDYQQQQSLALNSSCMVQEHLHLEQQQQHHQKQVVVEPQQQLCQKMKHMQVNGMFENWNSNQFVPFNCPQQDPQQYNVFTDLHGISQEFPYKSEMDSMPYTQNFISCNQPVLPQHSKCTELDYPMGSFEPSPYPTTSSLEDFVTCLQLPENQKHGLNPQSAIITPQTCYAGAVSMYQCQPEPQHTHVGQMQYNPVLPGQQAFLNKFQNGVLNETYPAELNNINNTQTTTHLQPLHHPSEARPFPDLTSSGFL
HIF act: HIF pathway transcriptional activation | U2OS HRE-luciferase reporter, luminescence; normalized: DMSO 0%, desferrioxamine 100% | activation, % at 7.5 µM (by protocol) | 0.32% of 300,000 active | AID 1910;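 active = mean activation of at least 10% of the iron chelator positive control signal, with at least half of replicates also reaching 10%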
PLCb3 inh: PLC-beta3 (human) inhibition, primary screen; Q01970; Purified PLC-beta3, fluorogenic substrate, fluorescence; inhibition, % at 12.2 µM; 0.18% of 370,000 active; AID 720704; in the data active = inhibition above about 11%;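 also: 0% = median of compound wells on plate and 100% = full blocker control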
CR mimetic SO: lowers age-related superoxide in aged yeast cells | S. cerevisiae aged cells, superoxide DHE fluorescence; hits give low values | superoxide response (% of plate mean), % at 10 µM | 0.18% of 330,000 active | AID 2690;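 active = superoxide response under a set limit, about three screen SD below normal, cut at about 65% in these data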;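 also: yeast aged for seven days with compound at 30 °C before DHE staining; 100% = average MFI of all compound-treated wells on the plate with controls excluded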
PLC-gamma1 inh: inhibitors of human phospholipase C gamma1. purified PLC-gamma1, fluorogenic substrate, fluorescence. inhibition, % at 12.2 µM. AID 720700. 0.84% of 370,000 active; in the data active = inhibition above about 9.5%
Superoxide pick: confirmation of caloric restriction mimetics inhibiting yeast age-related superoxide. shares compounds with CR mimetic SO. S. cerevisiae aging, superoxide DHE fluorescence; hits give low values. superoxide response (% of plate), % at 10 µM. 1% of 850 active. AID 434994;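 active = superoxide signal below 65% of the plate average of sample wells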;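 also: cells aged with compound for 7 days at 30 degrees C before staining; 100% equals mean DHE fluorescence of all compound wells on the plate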
DHE fluor count: counter-screen for compounds affecting DHE oxidation and fluorescence in yeast; shares compounds with CR mimetic SO; S. cerevisiae BY4741, flow cytometry; hits give low values; fluorescence response, % at 10 µM; 850 tested, under 10 active; AID 435000;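 active = fluorescence response below 15%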;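 also: percent of the mean fluorescence averaged over all compound wells on the plate; lower means stronger quenching of DHE signal or ROS scavenging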
* hit, by the source's call; nt = no result shown.

SMILES	HGIII-sPLA2 inh	AHR activator	HIF act	PLCb3 inh	CR mimetic SO	PLC-gamma1 inh	Superoxide pick	DHE fluor count
C[C@]12CCC(=O)C[C@H]1CC[C@@H]1[C@@H]2CC[C@]2(C)[C@@H](O)CC[C@@H]12	nt	-0.3	nt	nt	73.3	nt	99.0	117.8
Cc1ccc2c(c1)N(N=O)CCC2	-5.2	5.4	-0.2	1.5	105.4	0.1	nt	nt
C[C@]12CCC3C(CC[C@@H]4[C@H]5O[C@H]5CC[C@]34C)C1CC[C@@H]2O (some centres not stated)	-6.7	nt	nt	2.2	nt	-3.2	77.7	92.6
C[C@]12CCC3[C@@H](CC[C@@H]4C[C@H](O)CC[C@]34C)[C@@H]1CCC2=O (some centres not stated)	-3.8	-1.2	nt	6.5	66.4	1.2	nt	nt
CC12CCC3C(CCCC4CC(=O)CCC43C)C1CCC2O (configuration not stated)	-1.4	nt	nt	2.6	nt	1.1	nt	nt
Cc1ccc[n+](CC(O)Cn2c3ccccc3c3ccccc32)c1 (configuration not stated)	-3.1	4.8	-0.4	3.4	52.3*	1.3	92.0	90.7
COC(=O)C1C2c3ccccc3C(c3ccccc32)C1C(=O)OC (configuration not stated)	2.5	1.1	-0.2	1.9	83.9	2.7	nt	nt
C[C@]12CCC3C(CC[C@H]4C[C@@H](O)CC[C@]34C)C1CC[C@@H]2OC(=O)[C@H](N)CCCCN (some centres not stated)	1.4	-0.4	nt	-5.5	81.8	-1.0	72.8	98.3
CC12CN3C(O)C(C)(C1)CC(C)(C2)C3O (configuration not stated)	3.5	0.7	-0.7	3.9	103.0	-1.4	nt	nt
CCCc1c(C)nc(-c2ccc(C)cc2)nc1OC(=O)N(C)C	1.3	7.9	-0.5	-4.8	95.2	-0.2	nt	nt
O=c1c2ccccc2nc(/C=C/c2ccccc2O)n1-c1ccccc1O	-44.0	47.1*	-2.1	-291.6	106.3	-207.3	nt	nt
C[C@]12CCC3C(CC[C@H]4C[C@@H](O)CC[C@]34C)C1[C@H]1CN=N[C@H]1[C@@H]2O (some centres not stated)	3.3	-0.7	nt	5.6	107.8	4.9	133.8	120.4
CC/C(=N\N1CCCCCC1)c1c(O)n(-c2ccc(C)cc2)c(=O)[nH]c1=O	-4.2	-3.2	12.4*	-2.3	102.1	-2.2	nt	nt
CN1CCN(/N=C/c2c(O)n(C)c(=O)n(C)c2=O)CC1	9.5	-3.0	-0.2	0.4	86.8	1.8	nt	nt
C[C@]12CCC3C(CC[C@H]4C[C@@H](O)CC[C@]34C)C1C[C@@H](Br)[C@H]2O (some centres not stated)	1.0	-1.4	nt	2.4	77.0	-0.2	104.0	112.5
COc1ccc(-n2c(O)c(C(C)=NCC3CCCO3)c(=O)[nH]c2=O)cc1 (configuration not stated)	13.6	-5.2	0.2	-7.3	55.8*	2.3	107.1	126.2
CCOc1ccc(C2SCC(=O)Nc3c2c(=O)[nH]n3C2CCCCCC2)cc1 (configuration not stated)	-1.5	2.4	0.0	2.2	61.6*	5.8	104.5	96.1
CC(C)(C)c1ccc(C(=O)C2CCCN(Cc3ccon3)C2)cc1 (configuration not stated)	0.0	17.1	1.1	2.1	94.0	0.6	nt	nt
CNc1ccc2nc3ccccc3[n+](C)c2c1	4.0	9.8	-1.6	-12.2	61.9*	-6.0	61.6*	110.3
NC(Cc1ccccc1)c1nc(-c2ccccc2)no1 (configuration not stated)	-1.4	0.8	1.1	-3.8	107.2	7.3	nt	nt
CSCCC(NC(=O)CCC(=O)OC1CC[C@H]2[C@@H]3CC[C@H]4CC(=O)CC[C@]4(C)[C@H]3CC[C@]12C)C(=O)O (some centres not stated)	-16.1	-0.9	-7.8	-2.8	97.3	0.8	83.5	105.2
C[C@]12CCC3C(C[C@@H](O)[C@H]4C[C@@H](O)CC[C@]34C)C1CC[C@@H]2O (some centres not stated)	10.3	-1.3	nt	-1.0	103.9	0.0	95.5	95.0
C[C@]12CCC3C(CC[C@H]4C[C@@H](O)CC[C@]34C)C1CCC2=O (some centres not stated)	nt	-0.5	nt	nt	62.7*	nt	90.0	102.8
Cc1ccc(C)c(Cn2c(C(=O)O)c(C=O)c3ccccc32)c1	-4.4	3.2	-0.9	-5.4	110.2	-2.8	nt	nt
Cc1cccc(N2C(=O)NC(=O)C3(Cc4cc(C)ccc4N(C)C3)C2=O)c1 (configuration not stated)	-16.5	38.0	0.2	-1.1	88.5	-0.5	nt	nt
SMILES	HGIII-sPLA2 inh	AHR activator	HIF act	PLCb3 inh	CR mimetic SO	PLC-gamma1 inh	Superoxide pick	DHE fluor count
CC(N)Cc1cn(Cc2ccccc2)c2ccccc12 (configuration not stated)	14.2	3.0	0.2	-8.3	100.7	0.1	nt	nt
COc1ccc2c(c1)CC1(CN2C)C(=O)NC(=O)N(c2ccc(C)cc2)C1=O (configuration not stated)	-10.6	52.1*	0.4	-19.8	101.5	-13.7	nt	nt
CC(C)(C)c1ccc(C(=O)C2CCCN(C3CCC3)C2)cc1 (configuration not stated)	-5.5	5.1	-0.9	2.2	64.7*	0.1	121.3	118.7
O=c1c2ccccc2nc(-c2ccccc2)n1-c1ccccc1	-5.9	0.0	-0.8	-4.1	109.2	0.1	nt	nt
O=c1c2ccccc2nc(-c2ccccc2)n1-c1ccccc1O	-5.6	63.5*	-7.7	-10.8	104.5	-2.0	nt	nt
O=c1c2ccccc2nc(-c2ccccc2)n1-n1cccc1	4.9	74.2*	-0.4	-3.8	88.2	-6.0	nt	nt
C[C@]12CC[C@H](N)CC1=CCC1C2CC[C@@]2(C)C1CC[C@@H]2O (some centres not stated)	-5.9	-0.9	nt	3.4	123.2	-0.7	nt	nt
[O-][n+]1onc2c1CCC1N(O)CCC21O (configuration not stated)	3.6	-3.9	-0.5	4.8	81.8	5.3	nt	nt
C[C@]12CCC(=O)C=C1CCC1C2CC[C@@]2(C)C1CC[C@@H]2O (some centres not stated)	-5.0	-1.8	nt	9.4	91.7	1.1	nt	nt
CC12CCC3C(CCC4CC(=O)C(C(O)C(F)(F)F)CC43C)C1CCC2O (configuration not stated)	-0.2	nt	nt	-0.5	nt	0.7	101.2	115.5
COc1ccc2c(c1)CC1(CN2C)C(=O)NC(=O)N(c2ccc(F)cc2)C1=O (configuration not stated)	-8.9	72.3*	-0.8	-39.3	88.6	-27.0	nt	nt
C[C@]12CC[C@H](O)C[C@@H]1CC[C@@H]1[C@@H]2CC[C@]2(C)C(=O)CC[C@@H]12	-1.1	-0.7	-0.3	-3.1	70.3	-0.6	nt	nt
